Broadly, the inhibition is the drop in the measured response relative to a control, in per cent.

In experiment [1] the target is Protein kinase C gamma type (Homo sapiens) (UniProt P05129). Particulars: at 1 µM.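 Also: each value is an averaged percent inhibition of the enzyme.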
Experiment [2] has as its target T1, Protein kinase C iota type (Homo sapiens) (UniProt P41743).
T1 sequence (whole entry): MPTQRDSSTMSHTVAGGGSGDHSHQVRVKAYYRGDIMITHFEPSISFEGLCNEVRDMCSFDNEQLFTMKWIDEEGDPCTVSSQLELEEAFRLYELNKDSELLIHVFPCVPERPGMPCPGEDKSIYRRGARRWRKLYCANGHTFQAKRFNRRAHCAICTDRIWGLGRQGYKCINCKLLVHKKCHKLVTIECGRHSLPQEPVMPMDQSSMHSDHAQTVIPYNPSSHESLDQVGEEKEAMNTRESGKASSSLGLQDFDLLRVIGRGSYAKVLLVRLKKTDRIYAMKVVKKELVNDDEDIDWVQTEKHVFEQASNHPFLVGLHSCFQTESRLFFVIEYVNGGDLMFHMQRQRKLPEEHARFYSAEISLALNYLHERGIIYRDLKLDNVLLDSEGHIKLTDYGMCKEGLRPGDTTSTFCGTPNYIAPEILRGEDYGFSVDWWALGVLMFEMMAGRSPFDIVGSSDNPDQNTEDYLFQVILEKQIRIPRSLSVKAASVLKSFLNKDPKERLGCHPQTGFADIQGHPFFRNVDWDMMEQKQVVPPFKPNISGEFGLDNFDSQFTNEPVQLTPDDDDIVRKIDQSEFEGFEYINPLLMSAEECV
To be noted: at 0.1 µM.

The target in experiment [3] is T1, Protein kinase C iota type (Homo sapiens). Particulars: at 1 µM.
The target in experiment [4] is Protein kinase C theta type (Homo sapiens) (UniProt Q04759). Particulars: at 0.1 µM.
Experiment [5] shares this target. To be noted: at 1 µM.
Experiment [6] deals with Protein kinase C beta type (Homo sapiens) (UniProt P05771). To be noted: at 0.1 µM.
The target is the same in experiment [7]. To be noted: at 1 µM.
In experiment [8] the target is T2, Serine/threonine-protein kinase D1 (Homo sapiens) (UniProt Q15139).
T2 sequence (whole entry): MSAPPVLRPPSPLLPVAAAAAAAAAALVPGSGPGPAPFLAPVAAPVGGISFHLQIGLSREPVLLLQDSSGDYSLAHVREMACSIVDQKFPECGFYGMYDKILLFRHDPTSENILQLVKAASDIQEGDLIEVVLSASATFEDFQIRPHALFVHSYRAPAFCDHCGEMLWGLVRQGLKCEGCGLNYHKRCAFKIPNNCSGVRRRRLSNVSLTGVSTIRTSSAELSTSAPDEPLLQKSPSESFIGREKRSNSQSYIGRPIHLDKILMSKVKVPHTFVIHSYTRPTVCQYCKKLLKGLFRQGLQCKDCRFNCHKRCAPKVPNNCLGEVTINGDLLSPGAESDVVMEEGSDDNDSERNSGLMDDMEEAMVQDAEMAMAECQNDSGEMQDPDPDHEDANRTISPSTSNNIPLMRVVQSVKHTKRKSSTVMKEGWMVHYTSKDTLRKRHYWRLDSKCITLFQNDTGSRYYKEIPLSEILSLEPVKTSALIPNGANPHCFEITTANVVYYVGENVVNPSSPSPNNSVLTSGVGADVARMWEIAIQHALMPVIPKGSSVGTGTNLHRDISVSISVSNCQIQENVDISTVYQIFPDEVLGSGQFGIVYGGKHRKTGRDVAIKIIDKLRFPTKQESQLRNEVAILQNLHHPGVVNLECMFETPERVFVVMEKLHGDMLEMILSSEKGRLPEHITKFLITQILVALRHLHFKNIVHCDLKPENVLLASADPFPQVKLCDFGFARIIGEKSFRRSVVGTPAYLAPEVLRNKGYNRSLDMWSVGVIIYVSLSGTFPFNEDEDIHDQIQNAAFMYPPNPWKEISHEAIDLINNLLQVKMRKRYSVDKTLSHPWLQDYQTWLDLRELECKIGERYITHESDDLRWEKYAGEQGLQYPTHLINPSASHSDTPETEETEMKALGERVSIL
To be noted: at 0.1 µM.

Experiment [9] has as its target T2, Serine/threonine-protein kinase D1 (Homo sapiens). Particulars: at 1 µM.
The target of experiment [10] is T3, Serine/threonine-protein kinase D2 (Homo sapiens) (UniProt Q9BZL6).
T3 sequence (whole entry): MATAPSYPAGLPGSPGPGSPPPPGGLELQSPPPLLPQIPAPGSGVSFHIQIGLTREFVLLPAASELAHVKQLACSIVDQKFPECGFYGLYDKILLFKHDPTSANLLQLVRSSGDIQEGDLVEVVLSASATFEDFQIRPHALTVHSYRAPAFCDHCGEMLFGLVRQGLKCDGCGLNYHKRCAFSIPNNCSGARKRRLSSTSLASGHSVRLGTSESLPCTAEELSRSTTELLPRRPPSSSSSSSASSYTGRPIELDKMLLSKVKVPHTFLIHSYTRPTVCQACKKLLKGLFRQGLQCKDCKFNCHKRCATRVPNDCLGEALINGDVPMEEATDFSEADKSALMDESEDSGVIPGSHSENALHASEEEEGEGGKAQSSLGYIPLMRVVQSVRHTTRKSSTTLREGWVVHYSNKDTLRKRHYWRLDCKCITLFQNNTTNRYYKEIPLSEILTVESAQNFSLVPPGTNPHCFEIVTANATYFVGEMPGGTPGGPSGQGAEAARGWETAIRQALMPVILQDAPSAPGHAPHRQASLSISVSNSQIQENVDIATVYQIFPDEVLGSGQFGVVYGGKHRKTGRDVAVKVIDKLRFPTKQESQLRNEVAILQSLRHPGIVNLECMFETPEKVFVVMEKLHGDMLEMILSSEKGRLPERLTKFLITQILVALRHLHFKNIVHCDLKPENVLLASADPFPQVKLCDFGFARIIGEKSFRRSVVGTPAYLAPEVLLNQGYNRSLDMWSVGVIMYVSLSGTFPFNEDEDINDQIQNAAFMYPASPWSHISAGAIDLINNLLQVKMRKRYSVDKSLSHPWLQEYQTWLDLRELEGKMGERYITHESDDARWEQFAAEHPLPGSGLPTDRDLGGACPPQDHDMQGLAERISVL
To be noted: at 0.1 µM.

Experiment [11] concerns the target T3, Serine/threonine-protein kinase D2 (Homo sapiens). Particulars: at 1 µM.
For experiment [12], the target named is T4, Serine/threonine-protein kinase D3 (Homo sapiens) (UniProt O94806).
T4 sequence (whole entry): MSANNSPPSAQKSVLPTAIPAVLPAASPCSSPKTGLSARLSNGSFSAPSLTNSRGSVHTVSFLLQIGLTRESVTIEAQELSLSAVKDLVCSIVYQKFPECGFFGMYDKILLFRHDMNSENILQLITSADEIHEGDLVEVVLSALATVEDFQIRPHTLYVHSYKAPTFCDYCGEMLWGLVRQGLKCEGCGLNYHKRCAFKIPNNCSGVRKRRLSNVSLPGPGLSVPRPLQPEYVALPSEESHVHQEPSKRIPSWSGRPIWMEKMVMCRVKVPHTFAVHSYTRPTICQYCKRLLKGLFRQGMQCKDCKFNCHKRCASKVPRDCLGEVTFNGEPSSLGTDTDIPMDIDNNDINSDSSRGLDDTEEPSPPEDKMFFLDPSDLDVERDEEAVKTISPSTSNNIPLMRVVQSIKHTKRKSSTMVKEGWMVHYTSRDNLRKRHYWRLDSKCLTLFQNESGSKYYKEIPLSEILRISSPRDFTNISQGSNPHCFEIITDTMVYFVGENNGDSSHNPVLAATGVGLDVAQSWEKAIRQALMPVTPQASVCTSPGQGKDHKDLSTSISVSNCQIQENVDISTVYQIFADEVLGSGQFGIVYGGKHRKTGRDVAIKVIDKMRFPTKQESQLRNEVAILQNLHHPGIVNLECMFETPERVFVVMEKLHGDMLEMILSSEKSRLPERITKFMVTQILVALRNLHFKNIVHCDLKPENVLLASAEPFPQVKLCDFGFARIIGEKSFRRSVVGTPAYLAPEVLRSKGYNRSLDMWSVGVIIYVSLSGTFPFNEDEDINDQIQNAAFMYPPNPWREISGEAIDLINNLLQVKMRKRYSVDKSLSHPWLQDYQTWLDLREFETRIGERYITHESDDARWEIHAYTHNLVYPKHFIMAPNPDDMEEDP
To be noted: at 0.1 µM.

In experiment [13] the target is T4, Serine/threonine-protein kinase D3 (Homo sapiens). Particulars: at 1 µM.
The target of experiment [14] is T5, cGMP-dependent protein kinase 1 (Homo sapiens) (UniProt Q13976).
T5 sequence (whole entry): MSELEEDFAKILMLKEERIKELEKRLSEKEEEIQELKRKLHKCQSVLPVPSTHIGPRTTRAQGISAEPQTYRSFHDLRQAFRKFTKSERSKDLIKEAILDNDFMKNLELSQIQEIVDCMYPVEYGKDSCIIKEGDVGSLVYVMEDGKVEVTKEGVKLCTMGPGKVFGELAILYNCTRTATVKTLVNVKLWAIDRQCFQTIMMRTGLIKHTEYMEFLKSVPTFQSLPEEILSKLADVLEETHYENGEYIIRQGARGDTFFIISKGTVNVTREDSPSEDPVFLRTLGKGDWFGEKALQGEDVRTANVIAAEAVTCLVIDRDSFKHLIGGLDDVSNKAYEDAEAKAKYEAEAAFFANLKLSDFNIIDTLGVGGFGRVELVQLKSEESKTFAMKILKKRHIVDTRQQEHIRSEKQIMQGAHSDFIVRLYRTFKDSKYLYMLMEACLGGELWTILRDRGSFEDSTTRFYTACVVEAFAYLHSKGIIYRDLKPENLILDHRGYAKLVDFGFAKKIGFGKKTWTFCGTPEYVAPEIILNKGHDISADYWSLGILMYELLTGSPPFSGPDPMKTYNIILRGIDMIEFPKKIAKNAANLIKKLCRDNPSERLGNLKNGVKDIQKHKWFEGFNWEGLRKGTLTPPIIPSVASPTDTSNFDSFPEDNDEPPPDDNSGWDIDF
To be noted: at 0.1 µM.

Experiment [15] deals with T5, cGMP-dependent protein kinase 1 (Homo sapiens). Particulars: at 1 µM.
Experiment [16] deals with T6, cGMP-dependent protein kinase 2 (Homo sapiens) (UniProt Q13237).
T6 sequence (whole entry): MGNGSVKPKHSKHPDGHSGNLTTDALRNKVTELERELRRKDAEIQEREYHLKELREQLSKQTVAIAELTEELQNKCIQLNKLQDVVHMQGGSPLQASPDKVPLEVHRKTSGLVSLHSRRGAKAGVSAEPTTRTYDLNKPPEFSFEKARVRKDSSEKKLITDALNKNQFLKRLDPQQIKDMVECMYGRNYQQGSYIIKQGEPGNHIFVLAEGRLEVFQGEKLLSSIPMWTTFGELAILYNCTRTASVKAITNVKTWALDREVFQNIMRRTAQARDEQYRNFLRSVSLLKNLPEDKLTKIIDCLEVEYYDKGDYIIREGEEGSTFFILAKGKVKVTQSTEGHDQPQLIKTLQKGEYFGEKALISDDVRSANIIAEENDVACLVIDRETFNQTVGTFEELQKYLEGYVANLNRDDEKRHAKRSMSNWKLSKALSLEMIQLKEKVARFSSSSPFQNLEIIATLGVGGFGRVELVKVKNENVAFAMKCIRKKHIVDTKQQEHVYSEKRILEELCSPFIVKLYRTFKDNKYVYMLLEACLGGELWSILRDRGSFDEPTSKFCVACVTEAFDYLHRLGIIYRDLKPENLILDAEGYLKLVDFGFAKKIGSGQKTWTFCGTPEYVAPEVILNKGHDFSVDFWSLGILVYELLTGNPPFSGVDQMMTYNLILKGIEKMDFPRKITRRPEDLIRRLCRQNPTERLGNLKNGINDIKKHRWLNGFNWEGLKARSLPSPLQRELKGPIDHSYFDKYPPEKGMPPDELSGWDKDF
Particulars: at 0.1 µM.

Experiment [17] concerns the target T6, cGMP-dependent protein kinase 2 (Homo sapiens). Particulars: at 1 µM.
Experiment [18] addresses T7, cAMP-dependent protein kinase catalytic subunit PRKX (Homo sapiens) (UniProt P51817).
T7 sequence (whole entry): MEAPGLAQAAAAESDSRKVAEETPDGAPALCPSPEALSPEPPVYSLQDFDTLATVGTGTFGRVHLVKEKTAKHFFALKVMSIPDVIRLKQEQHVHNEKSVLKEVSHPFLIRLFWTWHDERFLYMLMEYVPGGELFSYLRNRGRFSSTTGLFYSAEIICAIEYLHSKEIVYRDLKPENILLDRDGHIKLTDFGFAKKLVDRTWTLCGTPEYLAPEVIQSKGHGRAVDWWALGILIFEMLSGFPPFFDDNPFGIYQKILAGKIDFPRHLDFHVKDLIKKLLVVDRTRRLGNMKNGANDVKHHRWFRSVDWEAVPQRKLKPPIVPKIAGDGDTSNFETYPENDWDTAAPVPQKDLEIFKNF
Particulars: at 0.1 µM.

Experiment [19] concerns the target T7, cAMP-dependent protein kinase catalytic subunit PRKX (Homo sapiens). To be noted: at 1 µM.
Experiment [20] deals with Rho-associated protein kinase 1 (Homo sapiens) (UniProt Q13464). Particulars: at 0.1 µM.
Rho-associated protein kinase 1 (Homo sapiens), sequence (Q13464 2-1354 limits assumed): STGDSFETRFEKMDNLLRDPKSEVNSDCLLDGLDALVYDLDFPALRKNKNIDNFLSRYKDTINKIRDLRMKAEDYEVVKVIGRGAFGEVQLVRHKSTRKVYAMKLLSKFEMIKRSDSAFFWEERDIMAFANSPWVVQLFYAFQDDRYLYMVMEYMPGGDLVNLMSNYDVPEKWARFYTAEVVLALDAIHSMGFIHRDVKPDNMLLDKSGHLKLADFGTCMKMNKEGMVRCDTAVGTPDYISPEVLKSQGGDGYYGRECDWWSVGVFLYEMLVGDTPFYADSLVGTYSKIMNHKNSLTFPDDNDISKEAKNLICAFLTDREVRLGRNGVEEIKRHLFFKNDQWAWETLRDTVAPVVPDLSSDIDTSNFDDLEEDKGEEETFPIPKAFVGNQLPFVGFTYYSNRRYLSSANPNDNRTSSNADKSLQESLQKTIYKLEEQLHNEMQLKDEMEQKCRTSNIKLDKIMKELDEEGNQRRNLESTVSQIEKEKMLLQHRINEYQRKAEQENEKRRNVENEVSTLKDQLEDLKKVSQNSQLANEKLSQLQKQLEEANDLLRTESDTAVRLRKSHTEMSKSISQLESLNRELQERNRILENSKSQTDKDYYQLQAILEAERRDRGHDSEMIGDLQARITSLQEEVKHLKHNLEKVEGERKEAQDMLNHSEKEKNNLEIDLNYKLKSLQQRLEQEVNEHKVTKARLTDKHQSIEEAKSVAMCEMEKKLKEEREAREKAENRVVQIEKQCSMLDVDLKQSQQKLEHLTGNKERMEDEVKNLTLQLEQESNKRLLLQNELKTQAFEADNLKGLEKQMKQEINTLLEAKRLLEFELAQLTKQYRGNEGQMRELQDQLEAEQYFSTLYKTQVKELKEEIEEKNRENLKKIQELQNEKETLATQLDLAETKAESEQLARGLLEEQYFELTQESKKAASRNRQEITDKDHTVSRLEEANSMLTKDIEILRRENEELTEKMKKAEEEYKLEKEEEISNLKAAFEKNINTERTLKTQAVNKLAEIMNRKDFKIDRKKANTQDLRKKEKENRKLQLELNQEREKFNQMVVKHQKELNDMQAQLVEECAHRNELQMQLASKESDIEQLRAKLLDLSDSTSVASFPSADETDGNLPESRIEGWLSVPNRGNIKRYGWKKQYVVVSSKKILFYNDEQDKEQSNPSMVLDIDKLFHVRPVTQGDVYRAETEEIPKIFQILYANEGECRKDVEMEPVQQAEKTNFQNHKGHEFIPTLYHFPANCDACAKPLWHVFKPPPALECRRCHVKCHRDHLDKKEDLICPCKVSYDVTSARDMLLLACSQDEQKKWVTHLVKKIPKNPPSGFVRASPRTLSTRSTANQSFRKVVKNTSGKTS

Protein kinase C theta type (Homo sapiens), sequence (Q04759 whole entry, looked up): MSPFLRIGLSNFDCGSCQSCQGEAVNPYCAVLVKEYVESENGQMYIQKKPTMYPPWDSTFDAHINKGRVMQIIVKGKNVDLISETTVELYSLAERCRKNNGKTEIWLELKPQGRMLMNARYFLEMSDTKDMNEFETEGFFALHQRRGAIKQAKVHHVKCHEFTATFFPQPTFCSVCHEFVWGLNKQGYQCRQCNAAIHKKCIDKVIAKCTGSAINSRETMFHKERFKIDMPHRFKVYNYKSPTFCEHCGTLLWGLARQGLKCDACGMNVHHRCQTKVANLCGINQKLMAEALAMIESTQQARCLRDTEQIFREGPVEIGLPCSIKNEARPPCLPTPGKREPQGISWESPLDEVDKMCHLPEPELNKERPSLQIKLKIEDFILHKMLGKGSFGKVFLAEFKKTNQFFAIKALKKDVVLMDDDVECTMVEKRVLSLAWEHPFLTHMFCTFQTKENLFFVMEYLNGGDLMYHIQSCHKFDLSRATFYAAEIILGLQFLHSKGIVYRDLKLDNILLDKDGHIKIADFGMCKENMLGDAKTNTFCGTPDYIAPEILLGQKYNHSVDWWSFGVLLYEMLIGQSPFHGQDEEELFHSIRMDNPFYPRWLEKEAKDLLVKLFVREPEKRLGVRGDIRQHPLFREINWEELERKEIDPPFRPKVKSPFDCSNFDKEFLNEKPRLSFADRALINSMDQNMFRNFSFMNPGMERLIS
Protein kinase C beta type (Homo sapiens), sequence (P05771 2-671 limits assumed): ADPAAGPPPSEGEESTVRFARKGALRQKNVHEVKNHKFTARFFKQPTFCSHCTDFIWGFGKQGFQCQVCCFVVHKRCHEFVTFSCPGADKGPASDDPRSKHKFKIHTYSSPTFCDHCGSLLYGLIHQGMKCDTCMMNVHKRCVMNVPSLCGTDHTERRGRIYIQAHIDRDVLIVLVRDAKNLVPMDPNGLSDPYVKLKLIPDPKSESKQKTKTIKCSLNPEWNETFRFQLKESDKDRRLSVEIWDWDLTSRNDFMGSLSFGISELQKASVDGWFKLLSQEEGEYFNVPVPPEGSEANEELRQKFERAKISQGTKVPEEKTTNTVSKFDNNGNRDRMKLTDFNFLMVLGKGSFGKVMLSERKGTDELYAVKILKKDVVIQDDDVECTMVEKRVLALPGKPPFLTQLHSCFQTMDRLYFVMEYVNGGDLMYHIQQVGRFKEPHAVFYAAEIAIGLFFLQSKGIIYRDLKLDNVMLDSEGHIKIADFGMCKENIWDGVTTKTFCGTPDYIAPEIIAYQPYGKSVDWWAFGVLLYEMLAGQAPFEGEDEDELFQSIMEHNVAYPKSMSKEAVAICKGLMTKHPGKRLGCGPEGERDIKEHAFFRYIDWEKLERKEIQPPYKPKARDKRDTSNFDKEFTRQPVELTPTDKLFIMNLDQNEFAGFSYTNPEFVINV

As to `FC(F)(F)c1cccc(-c2nn3ncccc3c2-c2ccnc(Nc3ccc4c(c3)OCCO4)n2)c1`, the inhibition was 2.4% in [1]; -1.47% in experiment [2]; 2.18% in experiment [3]; 0.59% in experiment [4]; -0.24% in [5]; 0.37% in experiment [6]. Also, the inhibition worked out at 0.77% in experiment [7]; 3.4% in [8]; 33.6% in [9]; 5.98% in experiment [10]; 49% in experiment [11]; 6.61% in experiment [12]. Besides, the inhibition was found to be 47.2% in experiment [13]; 0.41% in experiment [14]; 2.81% in experiment [15]; 0.46% in [16]; 3.03% in [17]; 0.27% in experiment [18]. Besides, the inhibition in experiment [19] is -1.55%; in experiment [20], 0%.

These data come from ChEMBL document CHEMBL1961873, “Compounds: GSK PKIS; Assays: Nanosyn kinase panel” (2012).
